Assay [1] can be described thus: resazurin metabolic signal in HepG2 cells – cell-based, resazurin fluorescence, 24 h, PK04 Diversity Set, profiling panel (AID 1172). As to conditions: HepG2 viability, higher = more signal. Background: Resazurin is reduced to fluorescent resorufin, in cell work by metabolically active cells.
A short description of assay [2]: budding yeast growth changes without added modifier – OD600, strain BY4716, 24 h, basal condition, primary screen (AID 1173). The conditions noted are these: S. cerevisiae BY4716 growth, OD600, 24 h; higher = more signal, called active from +8 up or from −8 down.
Assay [3] is described as follows: viability profiling in MM1S myeloma cells – cell-based, resazurin fluorescence, basal, 24 h, PK04 Diversity Set, profiling panel (AID 1174).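 Further: MM1S multiple myeloma cell line.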 The conditions noted are these: higher = more signal, called active from +8 up or from −8 down.
Assay [4] addresses Dihydroorotate dehydrogenase (quinone), mitochondrial (Plasmodium falciparum (isolate 3D7)) (UniProt Q08210). As to the kind of experiment: inhibition of P. falciparum DHODH – biochemical, C-terminal His tag, absorbance 600 nm, primary screen (AID 1175).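 Further: recombinant parasite enzyme with a five histidine tag at its C terminus.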 As to conditions: PfDHODH enzyme, DCIP absorbance 600 nm; higher = more signal, called active from +8 up or from −8 down.
Assay [5] is described as follows: inhibition of PAO1 biofilm formation – strain PAO1, LB-PBS medium, absorbance 600 nm, primary screen (AID 1176). As to conditions: P. aeruginosa PAO1 growth/biofilm, A600, 12 h; higher = more signal.
The nature of assay [6]: growth modulation of vineyard yeast isolate – strain RM11-1a, OD600, basal, 24 h, primary screen (AID 1177).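 Further: cultures grown under basal conditions with no added stressor.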 As to conditions: S. cerevisiae RM11-1a growth, OD600, 24 h; higher = more signal, called active from +8 up or from −8 down.
Assay [7] is described as follows: growth of efflux-deficient E. coli DRC39 – strain DRC39, OD650, 24 h, E. coli filamentation inducers, primary screen (AID 1178).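 Further: growth measured as culture turbidity by optical density at 650 nm.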 As to conditions: E. coli DRC39 acrAB, higher = more signal, called active from +8 up or from −8 down.
The nature of assay [8]: growth of efflux-deficient E. coli DRC39 – strain DRC39, OD650, 48 h, E. coli filamentation inducers, primary screen (AID 1179).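 Further: screen aims at cell division blockers that make cells filament.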 As to conditions: E. coli DRC39 delta-acrAB growth, higher = more signal, called active from +8 up or from −8 down.
Assay [9] can be described thus: viability profiling in RPMI8226 myeloma cells – cell-based, resazurin fluorescence, basal, 24 h, PK04 Diversity Set, profiling panel (AID 1180).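 Further: RPMI8826 multiple myeloma cell line at 5000 cells per well.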 The conditions noted are these: higher = more signal.
Assay [10] addresses E3 ubiquitin-protein ligase XIAP (Homo sapiens) (UniProt P98170). As to the kind of experiment: small molecules binding XIAP protein – biophysical, small-molecule microarray, fluorescence 635 nm, primary screen (AID 1181).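 Further: score merges 667 nm emission and signal to noise over triplicate slides.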 As to conditions: higher = more signal.
Assay [11] deals with XIP peptide (Xip251-270) binding. As to the kind of experiment: XIP fragment 251-270 binding compounds – biochemical, small-molecule microarray, fluorescence 635/667 nm, 0.1 µg/mL protein, primary screen (AID 1182). The conditions noted are these: fluorescent protein binding, 635 nm, higher = more signal, called active from +8 up or from −8 down.
For assay [12], the system named is XIP peptide (Xip251-270). As to the kind of experiment: compounds binding XIP fragment 251-270 – biochemical, small-molecule microarray, fluorescence 635/667 nm, 0.5 µg/mL protein, primary screen (AID 1183). As to conditions: fluorescence 635 nm, higher = more signal.
Assay [13] can be described thus: blood-stage malaria parasite viability loss – strain 3D7, DAPI fluorescence, 100 nL, primary screen (AID 1184).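 Further: parasites grown inside human red blood cells in medium with human serum.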 As to conditions: P. falciparum 3D7 growth, 3 d, higher = more signal.
Assay [14] deals with Homeobox protein Hox-A13 (Mus musculus) (UniProt Q62424). As to the kind of experiment: disruptors of Hoxa13 oligonucleotide interaction – biochemical, fluorescence polarization, labeled oligonucleotide, primary screen (AID 1185). The conditions noted are these: Hoxa13:DNA binding, 15 min, higher = more signal, called active from +8 up or from −8 down. Background: In fluorescence polarisation assays a small probe gives low polarisation when free and higher when bound to something large.

Assay [15] can be described thus: blockers of DNA damage checkpoint Chk1 activation – imaging, HeLa, hydroxyurea, phospho-Chk1 antibody, percent positive cells, primary screen (AID 1186). As to conditions: hydroxyurea-induced phospho-Chk1 immunofluorescence imaging, higher = more signal.
Assay [16] can be described thus: blockers of DNA damage checkpoint Chk1 activation – imaging, HeLa, hydroxyurea, phospho-Chk1 nuclear intensity, primary screen (AID 1187). The conditions noted are these: hydroxyurea-induced phospho-Chk1 immunofluorescence imaging, higher = more signal.

Structures are written as SMILES. Activity calls are given as the source filed them. Unless noted, how the calls were made is not given here.

Chain of Homeobox protein Hox-A13 (Mus musculus) (Q62424 whole entry, looked up): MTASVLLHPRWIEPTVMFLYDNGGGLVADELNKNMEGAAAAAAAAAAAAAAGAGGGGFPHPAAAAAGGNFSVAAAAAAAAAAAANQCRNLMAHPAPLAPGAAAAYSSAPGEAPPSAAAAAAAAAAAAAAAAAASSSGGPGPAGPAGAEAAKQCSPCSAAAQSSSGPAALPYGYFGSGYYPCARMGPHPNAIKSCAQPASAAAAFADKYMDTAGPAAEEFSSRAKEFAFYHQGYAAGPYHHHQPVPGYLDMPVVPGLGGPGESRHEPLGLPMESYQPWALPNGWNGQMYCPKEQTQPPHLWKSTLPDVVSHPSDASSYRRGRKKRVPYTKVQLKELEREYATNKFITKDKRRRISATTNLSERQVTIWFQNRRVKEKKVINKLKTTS
Chain of E3 ubiquitin-protein ligase XIAP (Homo sapiens) (P98170 whole entry, looked up, the tested form may be a part): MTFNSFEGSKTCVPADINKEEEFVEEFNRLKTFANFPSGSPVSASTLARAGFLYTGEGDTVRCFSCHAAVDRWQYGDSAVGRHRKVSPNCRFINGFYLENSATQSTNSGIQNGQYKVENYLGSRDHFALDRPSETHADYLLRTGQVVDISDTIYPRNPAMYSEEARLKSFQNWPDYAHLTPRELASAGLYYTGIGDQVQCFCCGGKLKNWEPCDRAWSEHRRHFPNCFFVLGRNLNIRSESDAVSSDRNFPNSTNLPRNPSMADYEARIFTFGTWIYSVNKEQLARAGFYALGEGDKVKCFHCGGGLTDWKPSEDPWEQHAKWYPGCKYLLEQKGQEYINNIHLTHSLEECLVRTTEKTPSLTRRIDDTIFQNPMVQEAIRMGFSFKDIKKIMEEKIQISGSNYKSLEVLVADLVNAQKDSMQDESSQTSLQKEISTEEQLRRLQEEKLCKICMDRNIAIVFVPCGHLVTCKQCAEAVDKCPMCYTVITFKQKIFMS
Chain of Dihydroorotate dehydrogenase (quinone), mitochondrial (Plasmodium falciparum (isolate 3D7)) (Q08210 whole entry, looked up): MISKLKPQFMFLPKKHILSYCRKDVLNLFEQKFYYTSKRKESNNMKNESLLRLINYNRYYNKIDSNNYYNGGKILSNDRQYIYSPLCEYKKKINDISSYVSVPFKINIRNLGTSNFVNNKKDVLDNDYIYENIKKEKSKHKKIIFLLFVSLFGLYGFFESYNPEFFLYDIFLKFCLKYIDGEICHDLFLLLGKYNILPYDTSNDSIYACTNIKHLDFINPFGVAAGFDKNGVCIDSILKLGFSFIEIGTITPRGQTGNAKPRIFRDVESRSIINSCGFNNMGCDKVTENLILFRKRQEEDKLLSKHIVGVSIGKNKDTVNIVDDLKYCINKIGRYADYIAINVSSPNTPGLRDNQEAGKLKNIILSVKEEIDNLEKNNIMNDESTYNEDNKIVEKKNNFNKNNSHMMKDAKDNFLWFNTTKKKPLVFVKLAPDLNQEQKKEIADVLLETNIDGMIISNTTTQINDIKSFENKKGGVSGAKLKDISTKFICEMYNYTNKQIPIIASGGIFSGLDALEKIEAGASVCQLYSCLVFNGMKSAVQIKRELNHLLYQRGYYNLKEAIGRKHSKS

`CCCC=C(CCC)[C@@H](NC(=O)c1cccs1)c1ccc(C(=O)OC)cc1`: the z-score is 0.756 in assay [1]; 1.07 (inactive) in [2]; 0.645 (inactive) in [3]; -0.94 (inactive) in assay [5]; -0.27 (inactive) in assay [6]; 0.204 (inactive) in assay [7]. For the same molecule, the z-score in assay [8] is -0.814 (inactive); in assay [9], 0.429; in assay [13] it was -0.417; in assay [14] it was -0.907 (inactive); in assay [15] it was -0.255 (inactive); in assay [16], -0.354 (inactive). Besides, the composite z-score was 0.519 (inactive) in assay [4], -0.031 in assay [10], -0.185 (inactive) in assay [11] and 0.285 in assay [12].

Consider `O=C1O[C@@H](c2ccccc2)[C@@H](c2ccccc2)N2[C@@H](c3ccc(O)cc3)[C@]3(C(=O)Nc4ccc(C#CCCO)cc43)[C@@H](C(=O)N3CCN(c4ncccn4)CC3)[C@H]12`, for which the z-score in assay [1] is 1.13; in [2], 1.94 (inactive); in assay [3], 0.609 (inactive); in assay [5], 1.77 (inactive); in assay [6], 2.96 (inactive); in assay [7], 1.08 (inactive). Further, the z-score was 0.602 (inactive) in assay [8]; 0.509 in assay [9]; -2.11 in [13]; -2.41 (inactive) in [14]; -0.193 (inactive) in assay [15]; 0.058 (inactive) in assay [16]. For the same molecule, the composite z-score in [4] was 0.378 (inactive); in [10] it was -0.197; in assay [11] it was 0.678 (inactive); in assay [12], 0.731.

On to `COC(=O)c1c(CC[C@@H](CO)NC(=O)N[C@@H](C)Cn2cc(-c3ccccn3)nn2)oc(C(C)=O)c1C(=O)OC`, for which the z-score in assay [1] is -0.962; in assay [2] it was -0.369 (inactive); in [3], 0.0168 (inactive); in assay [5], -0.109 (inactive); in assay [6], -0.37 (inactive); in assay [7], -0.207 (inactive). The z-score in [8] was -0.605 (inactive); in [9], -0.921; in assay [13] it was -1.89; in [14] it was 0.452 (inactive); in assay [15], -0.207 (inactive); in [16], 0.363 (inactive). For the same molecule, the composite z-score was -2.74 (inactive) in assay [4], 0.0808 in assay [10], 1.29 (inactive) in assay [11] and 0.881 in [12].

Take `CC(C)[Si](C#CCCCC#N)(O[C@H](c1ccccc1)c1cn(Cc2ccccc2)nn1)C(C)C`: the z-score was -0.538 in assay [1]; -6.51 (inactive) in assay [2]; 0.118 (inactive) in assay [3]; 0.584 (inactive) in assay [5]; -0.431 (inactive) in [6]; -0.25 (inactive) in assay [7]. The z-score in assay [8] is 0.0331 (inactive); in [9], 0.424; in assay [13] it was 0.559; in assay [14], -1.61 (inactive); in assay [15], -0.727 (inactive); in [16], -0.29 (inactive). The composite z-score in [4] is -0.0054 (inactive); in [10] it was -0.0025; in [11], 0.206 (inactive); in [12] it was 0.391.

In the case of `NC(=O)[C@H]1[C@@H]2C(=O)O[C@@H](c3ccccc3)[C@@H](c3ccccc3)N2[C@@H](c2ccc(OCCO)cc2)[C@]12C(=O)Nc1ccc(C#CCCO)cc12`, the z-score in assay [1] was -0.0423; in assay [2] it was 0.704 (inactive); in assay [3], -0.245 (inactive); in assay [5], 0.35 (inactive); in assay [6], 1.78 (inactive); in assay [7] it was -0.0157 (inactive). Besides, the z-score in assay [8] was 0.0992 (inactive); in assay [9] it was -0.169; in assay [13], 0.358; in assay [14] it was -4.68 (inactive); in assay [15], -0.317 (inactive); in [16], -0.838 (inactive). For the same molecule, the composite z-score in assay [4] is -0.624 (inactive); in assay [10], -0.0884; in assay [11], 0.32 (inactive); in [12], 0.357.

On to `C=C(COC)C(=O)CC[C@@H](OC(C)=O)c1cccc(OCCO)c1`, for which the z-score in assay [1] was -0.434; in assay [2] it was 0.823 (inactive); in [3], -0.0743 (inactive); in assay [5], -0.329 (inactive); in assay [6] it was 1.17 (inactive); in assay [7], 0.858 (inactive). Besides, the z-score was 0.503 (inactive) in assay [8]; -0.929 in assay [9]; -0.988 in assay [13]; -3.69 (inactive) in assay [14]; 0.367 (inactive) in assay [15]; -0.113 (inactive) in assay [16]. Also, the composite z-score in assay [4] was 0.0704 (inactive); in assay [10], -0.263; in assay [11], 0.309 (inactive); in assay [12] it was -0.0276.

As for `COCCOC(=O)N1C(=O)[C@@]2(c3cc(C#CCNC(N)=O)ccc31)[C@H](C(N)=O)[C@H]1C(=O)O[C@H](c3ccccc3)[C@H](c3ccccc3)N1[C@@H]2c1ccccc1OCCO`, the z-score in [1] was -0.281; in assay [2], 0.407 (inactive); in assay [3] it was -0.126 (inactive); in assay [5], 0.986 (inactive); in assay [6], 1.59 (inactive); in [7] it was -0.0653 (inactive). The z-score in [8] is -0.0752 (inactive); in assay [9], -0.0771; in [13], 0.0701; in assay [14] it was -2.45 (inactive); in assay [15] it was 0.0661 (inactive); in assay [16], 0.588 (inactive). In addition, the composite z-score is -0.235 (inactive) in assay [4], -0.135 in assay [10], 0.253 (inactive) in assay [11] and 0.485 in assay [12].

As to `COC(=O)[C@@]1(Cc2ccc(OC)cc2)[C@H]2c3cc(C(=O)N4CCCC4)n(CCc4c[nH]c5ccc(O)cc45)c3C[C@H]2CN1C(=O)c1ccccc1`, the z-score in assay [1] is -0.553; in assay [2], 0.532 (inactive); in assay [3] it was -0.56 (inactive); in assay [5], 0.411 (inactive); in assay [6], 0.7 (inactive); in assay [7] it was 0.23 (inactive). Also, the z-score was 0.288 (inactive) in [8]; -0.377 in [9]; -1.44 in [13]; -4.21 (inactive) in assay [14]; 0.336 (inactive) in assay [15]; 0.258 (inactive) in [16]. In addition, the composite z-score in assay [4] was -0.402 (inactive); in [10] it was 0.0401; in assay [11], 0.903 (inactive); in [12] it was 0.864.

Consider `C=CCN1C(=O)[C@]2(CCS(=O)(=O)c3ccccc3)N=C(c3ccc(OCCCO)cc3)O[C@@H]2c2ccccc21`, for which the z-score in assay [1] is -0.735; in [2], 0.383 (inactive); in [3], -1.36 (inactive); in assay [5], 0.218 (inactive); in assay [6] it was 0.742 (inactive); in assay [7], 0.7 (inactive). Also, the z-score was 0.916 (inactive) in assay [8]; -1.96 in assay [9]; -2.33 in assay [13]; -2.55 (inactive) in [14]; -0.419 (inactive) in [15]; -0.216 (inactive) in [16]. For the same molecule, the composite z-score was -0.756 (inactive) in assay [4], 0.0738 in assay [10], 0.0088 (inactive) in assay [11] and 0.804 in assay [12].

The record behind these values is PubChem BioAssay.
